From PubChem BioAssay (NCI) come the findings set out here.

The panel holds about 83,000 compounds, 20% with a hit somewhere; the sample as a whole holds those more often.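 Cells were grown in 96-well plates and exposed to the test compound at a single concentration for 48 hours; results are reported as percent growth, with values below 10 considered active.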 Values without a mark were called inactive. Calls of active or inactive are those of the source.

Test systems include RPMI-8226 leukemia; OVCAR-8 ovarian; OVCAR-5 ovarian; OVCAR-4 ovarian; SK-OV-3 ovarian; IGROV1 ovarian; OVCAR-3 ovarian; HS 578T breast; NCI/ADR-RES ovarian; T-47D breast; BT-549 breast; MDA-MB-435 melanoma; SW-620 colon; MCF7 breast; HCT-116 colon; HCC-2998 colon; KM12 colon; MDA-MB-468 breast; SR leukemia.
Holding throughout (experiment): NCI-60 one-dose screen, 48 h (100 = growth as untreated, 0 = no growth, -100 = all killed)
Holding throughout (conditions): 10 µM

As to `Cc1ccc(NC(=O)NCn2c(=O)[nH]c3ccccc3c2=O)cc1`, the growth in the experiment with RPMI-8226 leukemia was 92.7%; with OVCAR-8 ovarian, 39.9%; in the experiment on OVCAR-5 ovarian it was 94.2%; with OVCAR-4 ovarian, 50.8%; in the experiment with SK-OV-3 ovarian it was 57.8%; in the experiment with IGROV1 ovarian, 76.6%. In addition, the growth is 87.6% with OVCAR-3 ovarian; 55.3% in the experiment on HS 578T breast; 70.7% in the experiment with NCI/ADR-RES ovarian; 79.6% in the experiment with T-47D breast; 115% in the experiment on BT-549 breast; 86.3% with MDA-MB-435 melanoma. The growth in the experiment on SW-620 colon is 78.5%; in the experiment on MCF7 breast, 72%; with HCT-116 colon it was 60.1%; with HCC-2998 colon, 102%; with KM12 colon it was 98.9%; with MDA-MB-468 breast, 84.1%.

For the compound `COc1ccc(-c2cc(C(=O)N=Nc3c(O)[nH]c4ccccc34)c3ccccc3n2)cc1`, the growth with SR leukemia is 22.8%; in the experiment on OVCAR-8 ovarian, -28.6% (active); in the experiment on OVCAR-5 ovarian it was 18.2%; with OVCAR-4 ovarian it was -36.7% (active); in the experiment on SK-OV-3 ovarian, 80.9%; in the experiment on IGROV1 ovarian, -62.5% (active). Further, the growth in the experiment with OVCAR-3 ovarian is -93.2% (active); in the experiment on HS 578T breast, 31.1%; in the experiment with NCI/ADR-RES ovarian, -14.4% (active); in the experiment on T-47D breast, 12.1%; in the experiment with MDA-MB-435 melanoma, 0.986% (active); in the experiment with SW-620 colon, -30.2% (active). Also, the growth in the experiment on MCF7 breast was -49.6% (active); in the experiment on HCT-116 colon, -43.3% (active); in the experiment on HCC-2998 colon, -16.4% (active); in the experiment on KM12 colon, -11.1% (active); with MDA-MB-468 breast it was -31.7% (active).

`O=C(O)CCCCCCCCCCN1C(=O)/C(=C/c2cnc(-c3ccccc3)s2)SC1=S`: the growth with RPMI-8226 leukemia is 86.5%; in the experiment on OVCAR-8 ovarian, 61.4%; in the experiment on OVCAR-5 ovarian, 109%; in the experiment on OVCAR-4 ovarian, 96.1%; with SK-OV-3 ovarian it was 130%; with IGROV1 ovarian, 95%. Besides, the growth in the experiment on OVCAR-3 ovarian is 102%; in the experiment with HS 578T breast, 117%; with NCI/ADR-RES ovarian, 57.5%; with T-47D breast, 74.2%; in the experiment with BT-549 breast, 106%; in the experiment with MDA-MB-435 melanoma, 87%. In addition, the growth in the experiment on SW-620 colon is 44.1%; with MCF7 breast, 28.8%; in the experiment on HCT-116 colon it was 31.8%; in the experiment with HCC-2998 colon it was 124%; in the experiment with KM12 colon, 24.6%; with MDA-MB-468 breast, 90.9%.

Regarding `COc1csc(/C=N/NC(=O)c2[nH]c3ccc(Br)cc3c2-c2ccccc2)c1`, the growth was 6.04% (active) in the experiment on RPMI-8226 leukemia; 2.26% (active) in the experiment on OVCAR-8 ovarian; 17.5% with OVCAR-5 ovarian; 30.3% in the experiment with OVCAR-4 ovarian; 26.3% in the experiment with SK-OV-3 ovarian; 22% in the experiment with IGROV1 ovarian. For the same compound, the growth with OVCAR-3 ovarian is 6.96% (active); with HS 578T breast, -1.74% (active); in the experiment on NCI/ADR-RES ovarian, -35.2% (active); with T-47D breast it was 47.1%; in the experiment with BT-549 breast, 31.8%; in the experiment with MDA-MB-435 melanoma it was -43.6% (active). Also, the growth with SW-620 colon was 17.9%; in the experiment on MCF7 breast it was -3.06% (active); with HCT-116 colon it was -29.4% (active); in the experiment on HCC-2998 colon it was 7.87% (active); in the experiment on KM12 colon, 3.46% (active).

In the case of `COc1ccc(-c2nc(S(=O)(=O)c3ccc(C)cc3)c(S(C)(=O)=O)o2)cc1`, the growth in the experiment on RPMI-8226 leukemia was -40.3% (active); in the experiment on OVCAR-8 ovarian it was -77.5% (active); in the experiment on OVCAR-5 ovarian, -88% (active); with OVCAR-4 ovarian, -90.2% (active); in the experiment on SK-OV-3 ovarian it was 83.6%; with IGROV1 ovarian, -24% (active). The growth is -92.4% (active) in the experiment with OVCAR-3 ovarian; 8.31% (active) in the experiment on HS 578T breast; -62.4% (active) with NCI/ADR-RES ovarian; -75.7% (active) in the experiment on T-47D breast; -12.5% (active) in the experiment on BT-549 breast; -97.1% (active) in the experiment with MDA-MB-435 melanoma. The growth with SW-620 colon was -58.5% (active); with MCF7 breast, -53.1% (active); in the experiment on HCT-116 colon it was -0.211% (active); with HCC-2998 colon, -87.6% (active); with KM12 colon it was -19% (active).

Regarding `Cc1ccc(NCC(=O)Nn2c(COc3ccccc3)nc3ccccc3c2=O)cc1`, the growth is 85.9% in the experiment on RPMI-8226 leukemia; 60.1% in the experiment on OVCAR-8 ovarian; 92.3% in the experiment with OVCAR-5 ovarian; 25.4% with OVCAR-4 ovarian; 52.8% in the experiment with SK-OV-3 ovarian; 82.4% in the experiment on IGROV1 ovarian. The growth with OVCAR-3 ovarian is 75.4%; in the experiment with HS 578T breast it was 66.1%; with NCI/ADR-RES ovarian, 72.6%; with T-47D breast it was 82.6%; in the experiment on BT-549 breast, 97.6%; in the experiment with MDA-MB-435 melanoma it was 92.6%. The growth with SW-620 colon is 95.1%; in the experiment with MCF7 breast it was 82%; in the experiment with HCT-116 colon, 85.1%; in the experiment on HCC-2998 colon, 95.7%; in the experiment on KM12 colon it was 100%; in the experiment with MDA-MB-468 breast, 80.1%.

For the compound `N#Cc1c(-c2ccc(F)cc2)nc(SCc2ccc(F)cc2)nc1N1CCOCC1`, the growth was 92.7% in the experiment on RPMI-8226 leukemia; 54.8% with OVCAR-8 ovarian; 83.1% with OVCAR-5 ovarian; 60.5% in the experiment on OVCAR-4 ovarian; 39.6% in the experiment on SK-OV-3 ovarian; 90.9% with IGROV1 ovarian. Besides, the growth in the experiment with OVCAR-3 ovarian was 75.2%; in the experiment with HS 578T breast, 25.7%; in the experiment on NCI/ADR-RES ovarian it was 63.5%; with T-47D breast, 73.2%; in the experiment on BT-549 breast, 64.3%; in the experiment with MDA-MB-435 melanoma, 93.5%. The growth was 85.5% in the experiment on SW-620 colon; 63.7% with MCF7 breast; 66% with HCT-116 colon; 87.4% in the experiment on HCC-2998 colon; 87.2% in the experiment on KM12 colon.

With `O=C(Nc1cccc(C(F)(F)F)c1)c1cncc(C#Cc2cnc3cccnn23)c1`, the growth was 9.35% (active) in the experiment on SR leukemia; 41% in the experiment with OVCAR-8 ovarian; 56.3% with OVCAR-5 ovarian; 64.9% with OVCAR-4 ovarian; 83.6% with SK-OV-3 ovarian; 41.6% with IGROV1 ovarian. Also, the growth was 43.7% with OVCAR-3 ovarian; 45.7% with HS 578T breast; 16.6% in the experiment with NCI/ADR-RES ovarian; 13.5% in the experiment on T-47D breast; 15.4% with BT-549 breast; 25.6% in the experiment with MDA-MB-435 melanoma. The growth in the experiment on SW-620 colon was 34.3%; in the experiment on MCF7 breast, 8.36% (active); with HCC-2998 colon it was 46.9%; with KM12 colon, 7.46% (active); in the experiment with MDA-MB-468 breast, 47.8%.

As to `COc1ccc2[nH]c(O)c(N=NC(=O)c3cc(-c4ccc(C)cc4)nc4ccccc34)c2c1`, the growth is 76.4% in the experiment with RPMI-8226 leukemia; 88.5% in the experiment on OVCAR-8 ovarian; 119% with OVCAR-5 ovarian; 91.8% in the experiment with OVCAR-4 ovarian; 106% in the experiment with SK-OV-3 ovarian; 102% with IGROV1 ovarian. Further, the growth with OVCAR-3 ovarian is 98.3%; in the experiment with HS 578T breast, 91%; with NCI/ADR-RES ovarian, 71.6%; in the experiment on T-47D breast, 69%; with BT-549 breast it was 139%; in the experiment with MDA-MB-435 melanoma, 95.4%. For the same compound, the growth in the experiment on SW-620 colon is 107%; in the experiment on MCF7 breast it was 61%; in the experiment on HCT-116 colon, 78.1%; in the experiment on HCC-2998 colon, 115%; with KM12 colon, 95.1%; in the experiment on MDA-MB-468 breast it was 76.2%.
